In PubChem BioAssay AID1851 (National Center for Advancing Translational Sciences (NCATS), 2009):
Several values for one entry are separate records, joined by “and”; a condition that tells them apart may be missing. Equal entries are not always repeated. The campaign covered roughly 16,000 compounds. About 5,800 (36%) were called active. Inconclusive results (about 23%) are left out. Calls come from the whole dose curve; as a rule, active = well fitted curve in the direction sought with a large enough effect; inconclusive = small, poorly fitted or top-dose-only effect, or effect the other way; inactive = no such curve, though single readings can be large or run the other way. Some of the results follow.

target: Cytochrome P450 2C19 (Homo sapiens) (UniProt P33261); assay: Cytochrome panel assay with activity outcomes; conditions: recombinant CYP, pro-luciferin dealkylation, luminescence, p450-cyp2c19; series mostly up to 57.1 µM
Sequence (P33261 whole entry, looked up): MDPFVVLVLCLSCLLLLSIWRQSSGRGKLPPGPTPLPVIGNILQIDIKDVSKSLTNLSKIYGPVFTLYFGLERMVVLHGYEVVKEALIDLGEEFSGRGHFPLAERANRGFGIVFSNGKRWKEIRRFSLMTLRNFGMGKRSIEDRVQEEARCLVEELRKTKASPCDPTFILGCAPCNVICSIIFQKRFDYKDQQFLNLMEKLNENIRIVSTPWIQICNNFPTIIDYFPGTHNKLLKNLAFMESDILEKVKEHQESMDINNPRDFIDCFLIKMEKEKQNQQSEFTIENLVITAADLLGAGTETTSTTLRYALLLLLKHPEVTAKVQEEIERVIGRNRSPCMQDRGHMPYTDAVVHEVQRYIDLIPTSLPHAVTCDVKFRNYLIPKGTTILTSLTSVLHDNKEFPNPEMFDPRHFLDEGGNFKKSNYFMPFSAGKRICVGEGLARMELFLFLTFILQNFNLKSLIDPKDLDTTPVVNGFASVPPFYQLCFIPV
% is set by controls: 0 for no effect and ±100 for the full control effect.

| SMILES | AC50 | activity, negative = inhibition |
| --- | --- | --- |
| CCOC(=O)C1(N(CC)CC)Sc2cc(C)ccc2NC1=O (stereo not drawn) | 0.0891 µM (active) | – |
| N=c1n(-c2ccccc2)c(O)cc(=O)n1-c1ccccc1 | inactive | – |
| Cc1noc(C)c1C(=O)N1CCC2(CC1)CN(c1ccccc1)C2 | inactive | – |
| COC(=O)c1sccc1NC(=O)c1cc(-c2cc(C)ccc2C)nc2ccccc12 | 2.51 µM (active) | – |
| O=C(O)C(Sc1ccc(Cl)cc1)Sc1ccc(Cl)cc1 | 0.1 µM (active) | – |
| O=C(NC1CCCc2ccccc21)C1CCN(S(=O)(=O)N2CCCCCC2)CC1 (stereo not drawn) | 17.8 µM (active) | – |
| NCCCCNCCCN | inactive | – |
| COc1ccc(Oc2nc(C)cc(C)c2S(=O)(=O)c2ccc(C)cc2)cc1 | 14.1 µM (active) | – |
| Cn1c(Cc2cccc3ccccc23)nnc1SCC(=O)N1CCN(c2ccccc2)CC1 | 25.1 µM (active) | – |
| FC(F)(F)c1ccccc1-c1nc(NCc2cccs2)c2ccccc2n1 | 7.94 µM (active) | – |
| NC(N)=N/N=C(/c1ccccc1)c1ccc(O)cc1O | – | -16.1% [at 11.4 µM] (inactive) |
| CN1CCc2c(c3ccccc3n2C)C1 | inactive | – |
| NC(=O)C1=CN([C@@H]2O[C@@H](COP(=O)(O)OP(=O)(O)OC[C@@H]3O[C@H](n4cnc5c(N)ncnc54)[C@@H](OP(=O)(O)O)[C@@H]3O)[C@H](O)[C@@H]2O)C=CC1 | inactive | – |
| CC(=O)N1CC2(CC2)CC1c1ccccc1 (stereo not drawn) | inactive | – |
| O=C(O)[C@@H]1[C@@H](C(=O)Nc2ncccn2)[C@@H]2C=C[C@@H]1O2 | – | 0.77% [at 11.4 µM] (inactive) |
| O=C(Cn1cnc2ccccc2c1=O)NCCC(=O)Nc1ccc2c(c1)OCCO2 | inactive | – |
| Nc1ncnc2c1ncn2[C@@H]1O[C@@H](C(=O)NC2CC2)[C@H](O)[C@@H]1O | inactive | – |
| Cc1ccc(NC(=S)Nc2ccc(Br)cc2)cc1 | 0.562 µM (active) | – |
| O=c1c(-c2ccc(F)cc2)nc2cnc(N3CCOCC3)nc2n1Cc1cccs1 | inactive | – |
| Clc1ccc(Sc2ccc(/C=N/n3cnnc3)o2)cc1 | 2.82 µM (active) | – |
| Oc1c(Br)cc(Br)cc1CN(Cc1cc(Br)cc(Br)c1O)C1CCCCC1 | 0.316 µM (active) | – |
| O=C(Nc1cccc(C(=O)Nc2ccc(S(=O)(=O)O)c3cc(S(=O)(=O)O)cc(S(=O)(=O)O)c23)c1)Nc1cccc(C(=O)Nc2ccc(S(=O)(=O)O)c3cc(S(=O)(=O)O)cc(S(=O)(=O)O)c23)c1 | inactive | – |
| COc1ccc(-n2c(N)c(C(=O)NCc3ccco3)sc2=S)cc1 | 17.8 µM (active) | – |
| Cc1ccccc1OCCNC(=O)c1ccccc1Sc1ccccc1C#N | 8.91 µM (active) | – |
| COc1cc(NC(=O)Cc2c(C(=O)O)[nH]c3ccccc23)cc(OC)c1OC | inactive | – |

| SMILES | AC50 | activity, negative = inhibition |
| --- | --- | --- |
| Cn1cccc1C(=O)N1CCC2(CC1)CCN(c1ccc(-c3ccccc3)cc1)CC2 | inactive | – |
| CC(C)OC(=O)c1cc2c(ccn2C)n1CC(=O)N1CCC(Cc2ccccc2)CC1 | 14.1 µM (active) | – |
| FC(F)(F)c1nc2ccccc2nc1N/N=C/c1ccc(Cl)cc1 | 3.55 µM (active) | – |
| CCOC(=O)C1=C(CSc2nc(-c3ccccc3)ccc2C#N)OC(N)=C(C#N)C1c1ccc(OC)cc1 (stereo not drawn) | 2.82 µM (active) | – |
| CCNc1ncc2nc(C)c(=O)n(C3CC3)c2n1 | inactive | – |
| O=C(O)C1CCN(c2ncnc3ccc(-c4ccccc4C(F)(F)F)cc23)CC1 | inactive | – |
| O=C(c1cnccn1)N1CCC[C@@]2(CCN(c3ncccn3)C2)C1 | inactive | – |
| CCC(CC)C(=O)Nc1cccc(/C(C)=N/NC(=O)c2c(Br)cnn2C)c1 | inactive | – |
| Cc1ccc(NC(=O)CN2C(=O)N/C(=C/c3ccc(C)o3)C2=O)cc1 | inactive | – |
| COc1ccccc1NC(=S)NCCc1ccccc1 | 3.16 µM (active) | – |
| Cc1ccnc(NC(=O)c2cccc(NC(=O)COc3ccccc3)c2)c1 | 15.8 µM (active) | – |
| COc1ccc2[nH]c(C(=O)c3ccccc3)cc2c1 | inactive | – |
| CCC[C@@H]1C[C@@]1(CCC)C(NC(=O)c1ccco1)c1ccc(Cl)cc1 (stereo partly drawn) | 3.16 µM (active) | – |
| C[N+]1(C)CCc2cc3c(cc2[C@@H]1[C@@H]1C(=O)Oc2c1ccc1c2OCO1)OCO3 | inactive | – |
| CS(=O)(=O)Nc1cccc(-c2ccc3ncnc(NC4CCNCC4)c3c2)c1 | inactive | – |
| Cc1ccc(C(=O)C(OC(=O)COc2ccccc2C)c2ccccc2)cc1 (stereo not drawn) | 7.08 µM (active) | – |
| CCC(C)NC(=O)Cn1cnc2sc(C)cc2c1=O (stereo not drawn) | inactive | – |
| O=c1c(-c2cccs2)nc2cncnc2n1C1CC1 | inactive | – |
| O=C(Nc1ccccc1)c1cc(-n2cnnc2)ccc1Cl | inactive | – |
| CCn1c2ccccc2c2cc(NC(=O)C(C)Oc3ccc(OC)cc3)ccc21 (stereo not drawn) | 0.398 µM (active) | – |
| Cc1nn(-c2ccccc2)c(N2CCCCC2)c1/C=N/O | inactive | – |
| Cc1ccccc1-n1nc2c(c1NC(=O)c1c(-c3ccccc3Cl)noc1C)CSC2 | 11.2 µM (active) | – |
| COc1ccccc1N1CCN(CCn2c(=O)[nH]c3c([nH]c4ccccc43)c2=O)CC1 | inactive | – |
| Cc1ccc(C)c(OCCCC(C)(C)C(=O)O)c1 | inactive | – |
| COc1cccc(OC)c1/C(O)=C(\C#N)c1nc2ccccc2[nH]1 | 7.08 µM (active) | – |

| SMILES | AC50 | activity, negative = inhibition |
| --- | --- | --- |
| CCC(=O)Nc1nnc(C(C)(C)C)s1 | inactive | – |
| COc1ccccc1OC[C@H](O)COC(N)=O | inactive | – |
| Cc1ccc(Oc2nnc(-c3ccccc3)cc2C#N)cc1 | inactive | – |
| O=S(=O)(N/N=C\c1ccc2c(c1)OCO2)c1ccc(Cl)cc1 | 0.794 µM (active) | – |
| O=C(NCCN1CCOCC1)c1nn2c(c1Cl)NC(c1ccccc1)CC2C(F)(F)F (stereo not drawn) | inactive | – |
| O=C(NCc1ccccc1)c1sc(=S)n2c1[nH]c(=O)c1ccccc12 | 11.2 µM (active) | – |
| COCCNc1cc(-c2ccccc2CN(C)C)ncn1 | inactive | – |
| NC(=O)Cn1c(=O)n(Cc2ccco2)c(=O)c2c3c(sc21)CCCCC3 | 2.82 µM (active) | – |
| CN(C)S(=O)(=O)Oc1cccc(C(=O)Nc2ccccc2Cl)c1 | 2.82 µM (active) | – |
| O=C1C[C@@H](O)[C@@H](O)[C@H]2[C@@H]3C(=O)N(C[C@@H]4CCCO4)C(=O)[C@@H]3CC[C@H]12 | – | 43.9% [at 11.4 µM] (inactive) and 16.6% [at 11.4 µM] (inactive) |
| CCN(CC)CCNC(=O)C(C)c1nn(C)c(=O)c2ccccc12 (stereo not drawn) | inactive | – |
| CO[C@H]1COC(=O)C/C=C\[C@H](C)[C@H](OC)COC(=O)[C@@H](C)COC(=O)C/C=C\[C@@H]1C | – | -8.22% [at 11.4 µM] (inactive) and -6.35% [at 11.4 µM] (inactive) |
| COc1ccc(-n2c(=O)c(-c3cccc(C#N)c3)nc3cnc(N4CCNCC4)nc32)cc1 | inactive | – |
| CC(C)NC(=O)N1CCC2(CC1)CCN(C(=O)c1ccco1)CC2 | inactive | – |
| COc1cc(OC)c2nc(C)c3c(c2c1)N(c1ccc(O)cc1)CC3 | 14.1 µM (active) | – |
| N=C(N)[C@H](N=Nc1ccccc1)C(N)=O | – | -26.2% [at 11.4 µM] (inactive) |
| COC(=O)C1=C(CSc2nncn2C)NC(=O)NC1c1ccc(F)cc1 (stereo not drawn) | inactive | – |
| Cn1cnnc1SCC(=O)n1c2ccccc2c2ccccc21 | 8.91 µM (active) | – |
| CCCC(=O)Nc1c2c(nn1-c1ccc(C)cc1C)CSC2 | 8.91 µM (active) | – |
| COc1ccc(C)cc1NC(=O)CN1CCN(S(=O)(=O)c2ccc(F)cc2)CC1 | 2.82 µM (active) | – |
| CS(=O)(=O)Nc1cccc(-c2ccc3ncnc(N4CCOCC4)c3c2)c1 | inactive | – |
| O=C(O)[C@@H]1CCCNC1 | inactive | – |
| O=C(c1cccc(C(F)(F)F)c1)N1CCC(O)(CS(=O)(=O)Cc2ccccc2)CC1 | 22.4 µM (active) | – |
| Cn1c(=O)[nH]c(=O)c2c1nc(CN1CCOCC1)n2Cc1ccccc1 | inactive | – |
| Cc1c2c(nc3ccccc13)-c1cccc(=O)n1C2 | inactive | – |

| SMILES | AC50 | activity, negative = inhibition |
| --- | --- | --- |
| Cc1ccc(-c2nn3c(C)nnc3c3ccccc23)cc1S(=O)(=O)NCc1ccccc1 | 5.01 µM (active) | – |
| O=c1c2ccccc2nnn1CSc1ccc2c(c1)OCCO2 | 1.12 µM (active) | – |
| COc1ccc(/C=N/NC(N)=S)cc1OC(=O)c1cccc2ccccc12 | 2 µM (active) | – |
| COc1cc(C)ccc1OCCCOc1ccccc1Cl | 1.12 µM (active) | – |
| Cc1ccc2oc(-c3cccc(NC(=S)NC(=O)/C=C/c4ccco4)c3)nc2c1 | 6.31 µM (active) | – |
| CN(C)C(=O)c1ccc(-c2cncnc2NCc2cccnc2)cc1 | 2.51 µM (active) | – |
| O[C@H](CN1CCN(c2cccc(Cl)c2)CC1)C(c1ccccc1)c1ccccc1 | inactive | – |
| CCC(C)NS(=O)(=O)c1ccc(OCC(=O)NCC2CCCO2)cc1 (stereo not drawn) | inactive | – |
| Cn1cc[nH]c1=S | inactive | – |
| COc1cc(/C=N/O)cc(Br)c1OCc1ccc(Cl)cc1 | 1.58 µM (active) | – |
| CC(C)CN1CCC2(CC1)CCN(C(=O)c1cc(C(F)(F)F)cc(C(F)(F)F)c1)CC2 | inactive | – |
| Cc1c(Cl)cccc1NC(=O)CN1CCC(C(O)(c2ccccc2)c2ccccc2)CC1 | 11.2 µM (active) | – |
| CCc1nc(SCC(=O)N2CCCc3ccccc32)c2oc3ccccc3c2n1 | 3.98 µM (active) | – |
| CCOC(=O)C1CCN(C(=O)c2ccccc2NC(C)=O)CC1 | inactive | – |
| O=c1c(-c2cc(F)cc(F)c2)nc2cncnc2n1Cc1ccccc1Cl | 1.58 µM (active) | – |
| CS(=O)(=O)Nc1ccc([N+](=O)[O-])cc1Oc1ccccc1 | – | -27.8% [at 25.6 µM] (inactive) |
| Cc1ncc([N+](=O)[O-])n1CC(=O)NCc1ccccc1 | inactive | – |
| Cc1cc2cc(CNC(=O)CC(C)C)ccc2n1C | 11.2 µM (active) | – |
| O=c1cc(CN2CCN(c3ccc(F)cc3)CC2)c2cc3c(cc2o1)CCCC3 | inactive | – |
| O=C(C1CCN(S(=O)(=O)N2CCOCC2)CC1)N1CCN(c2ccccc2)CC1 | 25.1 µM (active) | – |
| COc1ccc(NC(=O)N2CCCC3(CCN(S(=O)(=O)c4ccccc4)CC3)C2)cc1 | inactive | – |
| CNc1c2c(nn1C)CCCC2 | inactive | – |
| CN(CCOc1ccc(C[C@H](Nc2ccccc2C(=O)c2ccccc2)C(=O)O)cc1)c1ccccn1 | 3.98 µM (active) | – |
